Source: PubChem
TGFb SMAD3 inh: blocks TGF-b signaling | HepG2 CAGA-GFP TGF-b/SMAD3 reporter, GFP fluorescence, 18 h; TGF-beta stimulated, 500 pg/mL final | Potency, µM (highest dose often 46.1 µM), inactives show at the highest dose activity, negative = inhibition, actives largely listed as inhibitors | 1.2% of 410,000 active | AID 588855; further: potency means the concentration at half of the fitted maximal effect; on the % scale 0 is the no-effect control and ±100 the full control effect; nearly all actives have a fitted effect of over 65% in size
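HEPG2 CAGA-GFP reporter cells (1000/well, DMEM with 1% FBS) received compounds, then recombinant TGF-beta at 500 pg/mL final for 18 hours at 37 degrees C. Per-cell GFP summed per well was normalised to unstimulated and stimulated DMSO controls before curve fitting.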
IL-1B inflam inh: inflammasome signaling inhibition, IL-1 beta readout. THP-1 LPS/ATP IL-1B secretion, AlphaLISA, 16 h; active compounds read low. activity change, % at 57.5 µM. 4.7% of 360,000 active; in the data active means activity change below about -50%; inconclusive means mostly about -30% to -49%; further: on the % scale 0 is the no-effect control and ±100 the full control effect
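THP-1 cells pretreated 1 hr with compounds (up to 57.5 uM final), then stimulated with LPS (250 ng/mL final) plus ATP (1.25 mM final); secreted IL-1B measured by AlphaLISA after 16 hr, decreased signal indicating inhibition.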
HepG2 viability: kills HepG2 cells in TGF-b inhibitor counter-screen | HepG2 CAGA-GFP viability, ATP luminescence, 18 h | Potency, µM (top dose mostly 46.1 µM), for inactives: top-dose activity change, negative = cytotoxicity, actives largely listed as cytotoxic | 0.76% of 410,000 active; further: potency means the concentration at half of the fitted maximal effect
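CellTiter-Glo luminescence gave cytotoxicity after 18 hours at 37 degrees C. The cells were HepG2 CAGA-GFP in 1% FBS DMEM, stimulated with 500 pg/mL TGF-beta after compound addition. %Activity was normalised to no-cell wells (complete cell-killing) and DMSO (no toxicity), and curves were fitted and classified.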
ASM inhibitor: blocks human secretory acid sphingomyelinase; Potency, µM (series often up to 57.5 µM), without a hit: at the top dose activity change, negative = inhibition, usual class: inhibitors; AID 504937; placental ASM, HMU-PC fluorogenic substrate, 60 min; P17405; 0.006% of 340,000 active; further: potency means the concentration at half of the fitted maximal effect
Target sequence (P17405 47-631 limits assumed): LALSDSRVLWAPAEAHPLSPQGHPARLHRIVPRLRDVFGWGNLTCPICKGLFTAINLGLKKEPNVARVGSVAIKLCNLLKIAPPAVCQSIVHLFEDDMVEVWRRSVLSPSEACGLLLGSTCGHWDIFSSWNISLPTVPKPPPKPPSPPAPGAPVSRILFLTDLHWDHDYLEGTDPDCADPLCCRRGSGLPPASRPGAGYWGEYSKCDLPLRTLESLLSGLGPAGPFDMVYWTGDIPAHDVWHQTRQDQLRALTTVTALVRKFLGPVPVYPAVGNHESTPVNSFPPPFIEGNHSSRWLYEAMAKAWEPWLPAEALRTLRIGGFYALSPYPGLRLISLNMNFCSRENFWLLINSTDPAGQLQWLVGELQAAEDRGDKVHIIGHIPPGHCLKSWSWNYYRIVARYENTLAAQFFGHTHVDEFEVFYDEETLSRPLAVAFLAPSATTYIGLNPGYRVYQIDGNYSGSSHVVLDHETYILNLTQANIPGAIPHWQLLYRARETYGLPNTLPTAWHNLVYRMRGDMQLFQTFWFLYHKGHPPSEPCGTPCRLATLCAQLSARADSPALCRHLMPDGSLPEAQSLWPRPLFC
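Fluorogenic HMU-PC substrate (9 uM final) is turned over by placental ASM in 60 min at 37 C after a 10 min compound preincubation. Reaction ended by alkaline stop (pH 10), with fluorescence read at 386/447 nm.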
TDP1 cell CPT: growth inhibition of DT40 Tdp1-/-;hTDP1 cells with camptothecin (screen for TDP1 inhibitors). chicken DT40 Tdp1-/-;hTDP1 cells + 20 nM CPT, ATP luminescence, 48 h. Potency, µM (titrated, usually from 46.2 µM), inactives show at the highest dose activity change, negative = growth inhibition, usual class: inhibitors. 12% of 420,000 active. AID 686979; further: potency means the concentration at half of the fitted maximal effect; on the % scale 0 is the no-effect control and ±100 the full control effect; nearly all actives have a fitted effect of over 55% in size
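Chicken DT40 Tdp1-/- cells complemented with human TDP1, 400 cells/well, exposed to compounds plus 20 nM camptothecin for at least 48 h at 37 C; viability read as ATP content by CellTiter-Glo luminescence.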
TDP1 cell noCPT: qHTS for Inhibitors of human tyrosyl-DNA phosphodiesterase 1 (TDP1): qHTS in cells in absence of CPT; Potency, µM (titrated, usually from 46.2 µM), inactives show at the top dose activity change, negative = growth inhibition, hits mostly inhibitors; DT40 Tdp1-/- hTDP1 cells, no CPT, ATP luminescence, 48 h; 15% of 420,000 active; further: potency means the concentration at half of the fitted maximal effect; on the % scale 0 is the no-effect control and ±100 the full control effect; nearly all actives have a fitted effect of over 55% in size
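No-CPT arm: Tdp1-/-;hTDP1 DT40 cells (400/well) plus compounds, incubated ≥48 hr at 37 °C. Readout CellTiter-Glo luminescence.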
* hit, by the source's call; ? = inconclusive; · = no result shown. An excerpt weighted towards active compounds, which were near 19% of everything screened. Unless noted, the call rests on the fitted dose curve; in most records, active means well fitted curve in the direction sought with a large enough effect; inconclusive means small, poorly fitted or top-dose-only effect, or another doubt; inactive means no such curve, though single readings can be large; an effect the other way counts as inactive or inconclusive.

SMILES	TGFb SMAD3 inh	IL-1B inflam inh	HepG2 viability	ASM inhibitor	TDP1 cell CPT	TDP1 cell noCPT
CCN(CC)c1ccc(NC(=S)Nc2ccc(F)cc2)cc1	-5%	?	0%	0%	?	23µM*
COc1cc(C(=O)OCC(=O)Nc2sccc2C(N)=O)cc(OC)c1OC	0%	78	-34%	2%	4.6µM*	3.7µM*
CCOc1ccc2c(c1)OC(c1ccc(OC)cc1)(C(F)(F)F)NC2=O (configuration not stated)	?	-29	-17%	-2%	3.3µM*	3.3µM*
CCN(CC(=O)NCc1ccc2c(c1)OCO2)S(=O)(=O)c1ccc(F)cc1	-8%	-6	-1%	-1%	-1%	3%
CC(C)CN(C)C(=O)CCc1nnc(Cc2cccc(C(F)(F)F)c2)o1	4%	9	-7%	-1%	3%	3%
COc1ccc(OC)c(NC(=O)C2(C)CCN2Cc2ccccc2OC(F)F)c1 (configuration not stated)	-11%	-17	-28%	·	?	16µM*
Cc1cc(C)n(-c2ccnc3cc(Cl)ccc23)n1	-12%	0	6%	1%	-24%	4%
COc1cc(/C=C2/S/C(=N/S(=O)(=O)Cc3ccccc3)NC2=O)c([N+](=O)[O-])cc1OC	-23%	0	7%	-3%	-5%	-6%
CC1CCN(S(=O)(=O)c2ccc3ccccc3c2)CC1	1%	-5	-41%	3%	-2%	-14%
Cc1ccc2oc(-c3cc(NC(=O)CC(C)C)ccc3Cl)nc2c1	?	·	-80%	·	10µM*	12µM*
CC1=C(c2ccccc2)C(O)(c2ccccc2)C(C)C1=O (configuration not stated)	-18%	57	-17%	0%	16µM*	16µM*
Fc1ccc(-c2csc3ncnc(Nc4ccc(N5CCOCC5)cc4)c23)cc1	15%	-58*	-10%	-6%	15µM*	23µM*
O=C(NCC(c1ccco1)N1CCc2ccccc21)c1ccccc1Br (configuration not stated)	-6%	-7	-6%	-1%	21µM*	?
CCc1cccc(OCC(O)Cn2c(N3CCCCC3)nc3c2c(=O)[nH]c(=O)n3C)c1 (configuration not stated)	4%	?	-4%	-3%	8.2µM*	7.3µM*
COc1cc(OC)cc(-c2noc(-c3csc([C@@H]4C[C@H](O)[C@@H](CO)O4)n3)n2)c1	?	?	-3%	·	?	15µM*
CC(=O)c1cccc(NC(=O)CCc2nc3cccnc3n2Cc2cccs2)c1	-2%	·	-22%	·	?	-107%
CC(OC(=O)c1ccccc1C(=O)O)c1ccccc1 (configuration not stated)	-2%	7	22%	4%	-2%	-24%
O=S1(=O)c2ccc(Br)cc2N2CCC[C@@H]2CN1Cc1ccc(Cl)cc1	-25%	-3	-17%	-5%	?	?
CN(C)c1ccc(-c2ccnc3c2CC(C)(C(=O)NCCc2ccccc2)O3)cc1 (configuration not stated)	63%	-18	-12%	·	29µM*	?
O=C(CN1C(=O)C(=O)N(Cc2ccccc2)C1=O)c1ccc[nH]1	0%	9	16%	-1%	-15%	0%
COc1ccc(C(=O)NNC(=O)C(=O)Nc2ccc(C)c(Cl)c2)cc1	13%	-11	21%	-1%	23µM*	?
Cc1cccc(NC(=O)c2nc[nH]c2C(=O)N2CCN(C(=O)OC(C)(C)C)CC2)c1	-10%	-2	0%	3%	21µM*	?
O=C(Cn1ncc2c3ccccc3n(Cc3cccc(Cl)c3)c2c1=O)NCCCN1CCCCC1	2%	·	-2%	·	-2%	-14%
COc1ccccc1Nc1nn2c(=O)c3ccc(C(=O)NC4CCC(C)CC4)cc3nc2s1 (configuration not stated)	8%	·	9%	·	5.8µM*	5.2µM*
CC(C)C[C@H](NC(=O)N1CCn2c1nc1ccccc12)C(=O)N1CCCCC1	?	-5	-26%	-3%	?	21µM*
SMILES	TGFb SMAD3 inh	IL-1B inflam inh	HepG2 viability	ASM inhibitor	TDP1 cell CPT	TDP1 cell noCPT
CCOC(=O)c1cc2c(=O)n3ccccc3nc2n(CC2CCCO2)c1=NC(=O)c1ccc(OC)cc1OC (configuration not stated)	?	·	-21%	·	?	16µM*
CC(=O)Nc1ccc(S(=O)(=O)n2cnc3cc(C)c(C)cc32)cc1	-3%	10	-15%	2%	8.2µM*	18µM*
O=C1COc2ccc(C(=O)CSc3nnc(Cc4cccs4)n3-c3ccccc3)cc2N1	17%	-21	1%	-7%	?	9.2µM*
CC(=O)c1cccc(OCC(O)CNCCOc2ccc(C)cc2)c1 (configuration not stated)	2%	-13	5%	-1%	-5%	-3%
COc1ccc(-c2nc(CSc3nnc(C)n4c3cc3oc(C)cc34)c(C)o2)cc1OC	?	·	-5%	·	?	?
O=C(N1CCc2cc(S(=O)(=O)NC[C@H]3O[C@@H](n4ccc(=O)[nH]c4=O)[C@H](O)[C@@H]3O)ccc2C1)C(F)(F)F	1%	16	3%	2%	-1%	-1%
Cc1cccc2cc(C(c3nnnn3C(C)(C)C)N(Cc3ccco3)CC3CCCO3)c(=O)[nH]c12 (configuration not stated)	0%	?	-28%	-1%	?	?
Cc1nc(SCC(=O)N2CCCC2=O)nc(C)c1C	20%	25	-24%	5%	0%	-4%
CC(=O)c1cccc(OCC(=O)N2CCCc3ccccc32)c1	-1%	55	4%	2%	?	16µM*
O=C(NCc1ccco1)c1ccc2c(c1)N(Cc1ccc(Cl)cc1)CCS2	-2%	-60*	10%	494%	?	?
CN(C(=O)COC(=O)CNC(=O)c1sc2ccccc2c1Cl)C1CCS(=O)(=O)C1 (configuration not stated)	3%	-10	1%	-4%	25%	16%
Cc1cccc(S(=O)Cc2ccc(C(=O)NC3CCCCCC3)o2)c1 (configuration not stated)	9%	·	-3%	·	12µM*	?
